The full data set covers some 8,800 targets. This sample favours those with a hit. About 0.5% of all pairs of compound and target were hits. A number with no mark means an inactive call.

Sequence of UniProt O15111 (O15111 whole entry, looked up): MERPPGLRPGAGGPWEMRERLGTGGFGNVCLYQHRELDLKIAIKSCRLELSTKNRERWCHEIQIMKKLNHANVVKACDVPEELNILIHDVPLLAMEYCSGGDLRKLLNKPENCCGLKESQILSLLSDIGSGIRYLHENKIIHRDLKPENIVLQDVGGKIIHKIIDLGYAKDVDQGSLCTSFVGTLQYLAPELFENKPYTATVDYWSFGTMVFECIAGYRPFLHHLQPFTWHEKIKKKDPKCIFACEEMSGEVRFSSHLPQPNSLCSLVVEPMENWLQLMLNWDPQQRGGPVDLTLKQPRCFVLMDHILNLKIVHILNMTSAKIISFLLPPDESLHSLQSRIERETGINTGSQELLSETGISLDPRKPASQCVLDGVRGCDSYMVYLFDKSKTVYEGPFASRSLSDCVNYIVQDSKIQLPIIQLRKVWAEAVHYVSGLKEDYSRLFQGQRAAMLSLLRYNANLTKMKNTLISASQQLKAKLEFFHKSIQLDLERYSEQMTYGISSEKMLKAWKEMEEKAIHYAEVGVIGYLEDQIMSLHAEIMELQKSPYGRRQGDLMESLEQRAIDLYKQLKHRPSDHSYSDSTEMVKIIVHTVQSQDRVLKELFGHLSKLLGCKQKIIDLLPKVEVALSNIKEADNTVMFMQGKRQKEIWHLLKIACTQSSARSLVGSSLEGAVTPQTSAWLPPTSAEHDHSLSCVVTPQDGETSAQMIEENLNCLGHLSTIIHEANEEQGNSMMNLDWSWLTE
Sequence of UniProt P50416 (P50416 whole entry, looked up): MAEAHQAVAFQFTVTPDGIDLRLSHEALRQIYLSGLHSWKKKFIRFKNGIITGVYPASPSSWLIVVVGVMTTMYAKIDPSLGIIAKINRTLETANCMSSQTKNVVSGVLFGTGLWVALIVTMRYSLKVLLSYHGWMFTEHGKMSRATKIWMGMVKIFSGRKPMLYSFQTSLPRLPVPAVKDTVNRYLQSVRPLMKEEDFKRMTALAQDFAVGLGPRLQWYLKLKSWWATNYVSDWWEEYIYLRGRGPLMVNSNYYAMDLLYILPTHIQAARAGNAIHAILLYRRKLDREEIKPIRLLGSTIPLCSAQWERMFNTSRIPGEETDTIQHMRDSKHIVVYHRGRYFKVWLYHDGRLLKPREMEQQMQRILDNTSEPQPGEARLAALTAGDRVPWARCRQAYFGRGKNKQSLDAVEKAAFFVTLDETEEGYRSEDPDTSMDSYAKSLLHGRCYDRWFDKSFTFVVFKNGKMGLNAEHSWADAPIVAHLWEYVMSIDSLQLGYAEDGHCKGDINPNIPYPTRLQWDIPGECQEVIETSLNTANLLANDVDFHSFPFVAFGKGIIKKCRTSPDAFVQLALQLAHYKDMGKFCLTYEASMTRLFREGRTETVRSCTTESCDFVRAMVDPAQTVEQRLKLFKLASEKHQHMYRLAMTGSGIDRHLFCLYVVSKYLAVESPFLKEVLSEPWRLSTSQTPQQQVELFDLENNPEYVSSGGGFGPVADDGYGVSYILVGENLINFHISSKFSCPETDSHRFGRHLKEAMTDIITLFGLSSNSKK
Sequence of UniProt Q92796 (Q92796 whole entry, looked up): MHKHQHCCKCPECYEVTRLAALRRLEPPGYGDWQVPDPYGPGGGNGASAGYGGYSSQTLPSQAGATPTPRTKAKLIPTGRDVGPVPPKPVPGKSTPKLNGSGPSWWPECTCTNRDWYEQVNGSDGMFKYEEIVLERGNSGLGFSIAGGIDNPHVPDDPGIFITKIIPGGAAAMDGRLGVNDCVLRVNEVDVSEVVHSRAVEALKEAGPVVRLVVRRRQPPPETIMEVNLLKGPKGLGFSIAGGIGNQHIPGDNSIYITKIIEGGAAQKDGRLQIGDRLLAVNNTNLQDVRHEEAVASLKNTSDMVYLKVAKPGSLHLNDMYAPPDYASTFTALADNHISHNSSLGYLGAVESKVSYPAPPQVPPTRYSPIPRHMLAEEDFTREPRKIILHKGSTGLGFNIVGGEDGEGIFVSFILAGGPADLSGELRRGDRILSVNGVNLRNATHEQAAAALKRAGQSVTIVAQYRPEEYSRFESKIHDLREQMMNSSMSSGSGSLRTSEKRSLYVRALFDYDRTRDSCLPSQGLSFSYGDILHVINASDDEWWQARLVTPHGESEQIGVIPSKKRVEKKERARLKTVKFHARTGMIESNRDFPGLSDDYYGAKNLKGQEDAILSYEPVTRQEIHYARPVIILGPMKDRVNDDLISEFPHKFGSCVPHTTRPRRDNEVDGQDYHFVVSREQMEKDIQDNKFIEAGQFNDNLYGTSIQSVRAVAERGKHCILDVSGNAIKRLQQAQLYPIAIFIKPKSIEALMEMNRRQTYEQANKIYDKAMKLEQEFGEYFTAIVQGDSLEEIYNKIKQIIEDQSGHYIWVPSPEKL
Sequence of UniProt P00374 (P00374 whole entry, looked up): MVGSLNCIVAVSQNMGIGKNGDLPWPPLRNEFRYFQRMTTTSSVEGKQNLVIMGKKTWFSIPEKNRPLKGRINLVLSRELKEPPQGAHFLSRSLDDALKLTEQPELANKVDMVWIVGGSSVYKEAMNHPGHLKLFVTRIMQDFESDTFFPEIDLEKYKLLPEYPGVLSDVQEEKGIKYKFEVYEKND
Sequence of UniProt Q8WWK9 (Q8WWK9 whole entry, looked up): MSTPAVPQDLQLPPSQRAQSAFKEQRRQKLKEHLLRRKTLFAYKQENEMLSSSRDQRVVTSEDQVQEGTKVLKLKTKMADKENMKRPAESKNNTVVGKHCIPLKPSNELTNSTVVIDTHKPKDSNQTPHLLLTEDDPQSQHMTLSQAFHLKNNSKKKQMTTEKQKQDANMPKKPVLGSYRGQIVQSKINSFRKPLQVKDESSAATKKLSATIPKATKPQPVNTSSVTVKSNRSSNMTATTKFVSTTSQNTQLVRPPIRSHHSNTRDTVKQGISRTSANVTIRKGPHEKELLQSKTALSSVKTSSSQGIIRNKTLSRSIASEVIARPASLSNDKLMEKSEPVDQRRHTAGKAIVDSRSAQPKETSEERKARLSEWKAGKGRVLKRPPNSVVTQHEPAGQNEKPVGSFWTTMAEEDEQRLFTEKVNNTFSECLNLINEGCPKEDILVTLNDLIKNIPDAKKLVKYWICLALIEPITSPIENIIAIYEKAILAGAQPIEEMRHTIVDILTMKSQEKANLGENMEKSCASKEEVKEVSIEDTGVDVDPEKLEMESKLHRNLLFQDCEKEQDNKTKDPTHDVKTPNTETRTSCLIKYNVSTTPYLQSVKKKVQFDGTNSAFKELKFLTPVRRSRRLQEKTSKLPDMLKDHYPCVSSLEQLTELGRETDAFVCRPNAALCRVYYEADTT
Sequence of UniProt Q96EP5 (Q96EP5 whole entry, looked up): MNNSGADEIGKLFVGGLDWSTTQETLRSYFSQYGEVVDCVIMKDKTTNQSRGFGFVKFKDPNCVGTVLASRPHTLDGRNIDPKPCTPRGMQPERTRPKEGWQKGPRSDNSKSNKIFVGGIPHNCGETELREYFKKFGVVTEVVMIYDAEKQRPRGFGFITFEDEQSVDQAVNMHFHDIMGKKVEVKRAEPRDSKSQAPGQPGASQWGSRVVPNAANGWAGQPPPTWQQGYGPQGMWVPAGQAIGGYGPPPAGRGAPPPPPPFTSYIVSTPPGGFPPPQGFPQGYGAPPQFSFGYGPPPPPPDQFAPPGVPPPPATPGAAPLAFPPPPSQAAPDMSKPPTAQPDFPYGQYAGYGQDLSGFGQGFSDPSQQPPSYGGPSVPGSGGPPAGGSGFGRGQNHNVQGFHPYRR
Sequence of UniProt P41240 (P41240 whole entry, looked up): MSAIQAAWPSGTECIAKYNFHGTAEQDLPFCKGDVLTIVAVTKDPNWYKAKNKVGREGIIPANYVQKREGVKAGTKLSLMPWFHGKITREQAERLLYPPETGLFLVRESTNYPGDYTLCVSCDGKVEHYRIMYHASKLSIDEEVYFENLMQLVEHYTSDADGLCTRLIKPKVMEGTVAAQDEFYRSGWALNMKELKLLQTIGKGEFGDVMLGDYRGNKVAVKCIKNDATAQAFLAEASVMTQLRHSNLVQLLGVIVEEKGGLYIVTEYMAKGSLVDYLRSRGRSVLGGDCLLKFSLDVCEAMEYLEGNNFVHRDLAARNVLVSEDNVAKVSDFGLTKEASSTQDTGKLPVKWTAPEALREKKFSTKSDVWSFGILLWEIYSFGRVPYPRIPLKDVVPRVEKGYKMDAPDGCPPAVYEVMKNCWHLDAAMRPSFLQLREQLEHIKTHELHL
Sequence of UniProt Q9HCG8 (Q9HCG8 whole entry, looked up): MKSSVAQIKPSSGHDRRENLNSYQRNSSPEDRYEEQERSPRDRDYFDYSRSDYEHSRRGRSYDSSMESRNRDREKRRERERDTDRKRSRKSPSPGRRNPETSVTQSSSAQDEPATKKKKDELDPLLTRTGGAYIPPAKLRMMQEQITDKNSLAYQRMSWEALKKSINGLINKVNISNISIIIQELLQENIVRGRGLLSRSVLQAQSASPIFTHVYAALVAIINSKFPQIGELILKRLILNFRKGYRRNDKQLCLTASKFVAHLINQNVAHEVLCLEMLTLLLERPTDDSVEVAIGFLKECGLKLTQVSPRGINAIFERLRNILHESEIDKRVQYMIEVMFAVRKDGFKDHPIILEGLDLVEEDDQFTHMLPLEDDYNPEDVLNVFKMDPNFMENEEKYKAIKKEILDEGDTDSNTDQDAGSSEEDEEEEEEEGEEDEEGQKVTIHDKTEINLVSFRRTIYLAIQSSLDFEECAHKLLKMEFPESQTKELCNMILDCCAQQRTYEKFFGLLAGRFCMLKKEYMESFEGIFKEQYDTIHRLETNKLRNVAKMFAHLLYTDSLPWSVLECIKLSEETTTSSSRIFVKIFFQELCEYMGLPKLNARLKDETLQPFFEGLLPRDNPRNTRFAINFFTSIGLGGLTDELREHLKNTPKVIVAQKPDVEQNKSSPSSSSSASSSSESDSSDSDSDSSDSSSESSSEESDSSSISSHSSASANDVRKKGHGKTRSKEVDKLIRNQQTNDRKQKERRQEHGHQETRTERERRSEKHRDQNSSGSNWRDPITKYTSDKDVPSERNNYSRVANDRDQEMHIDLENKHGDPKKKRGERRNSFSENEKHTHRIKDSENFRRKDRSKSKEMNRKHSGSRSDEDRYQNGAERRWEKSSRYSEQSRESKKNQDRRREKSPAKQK

Compound in one assay: C1=CC=C(C=C1)C2=NC(=C(N2)C3=CC=NC=C3)C4=CC(=C(C=C4)Cl)O
Nature of the assay: log2 fold change, soluble protein after heating vs DMSO (PISA); higher = thermal stabilisation; K562 lysate, 10 uM; active = over 0.2 and 3.5 SD of the protein, either way, in both replicates (recomputed). In a few lines:
(§1)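 Values give the log-two fold change in thermal stability against solvent controls, from duplicates. Crude K562 extract at 1 mg/mL protein, made by dounce homogenisation in PBS pH 7.4 with 1 mM MgCl2, was treated with 10 μM compound for 30 min. After 3 min heating across 48°C-58°C, aliquots were pooled, adjusted to 0.5% NP-40 at 4°C and centrifuged at 21,000xg for 90 min. The supernatant was measured by TMTpro 16plex LC-MS/MS with channel sums equalised.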
Regarding DLGAP5 (UniProt Q15398), the log2 fold change was 0.026.

In the case of DCTN1 (UniProt Q14203), the log2 fold change is -0.001.

DOCK10 (UniProt Q96BY6): the log2 fold change is -0.048.

For DFFB (UniProt O76075), the log2 fold change was 0.047.

For CWC22 (UniProt Q9HCG8), the log2 fold change was -0.025.

On to CHMP4A isoform 2 (UniProt Q9BY43), for which the log2 fold change is 0.021.

As for DDX54 isoform 2 (UniProt Q8TDD1), the log2 fold change is -0.001.

With DLG3 isoform 2 (UniProt Q92796), the log2 fold change was -0.012.

Take COG3 (UniProt Q96JB2): the log2 fold change was -0.022.

In the case of CMPK2 (UniProt Q5EBM0), the log2 fold change was 0.004.

Consider CNOT6L (UniProt Q96LI5), for which the log2 fold change was -0.04.

With CSK (UniProt P41240), the log2 fold change is 0.031.

For the target CYP24A1 (UniProt Q07973), the log2 fold change was -0.008.

Turning to DAZAP1 (UniProt Q96EP5), the log2 fold change is 0.017.

CNIH4 (UniProt Q9P003): the log2 fold change was -0.022.

On to DNM2 (UniProt P50570), for which the log2 fold change is 0.003.

As for CMIP (UniProt Q8IY22), the log2 fold change is 0.023.

Regarding COQ9 (UniProt O75208), the log2 fold change was 0.

Regarding CNOT2 (UniProt Q9NZN8), the log2 fold change is -0.011.

In the case of DOCK8 (UniProt Q8NF50), the log2 fold change was 0.017.

Regarding CSNK2B (UniProt P67870), the log2 fold change is -0.012.

In the case of CPT1A (UniProt P50416), the log2 fold change was 0.002.

As for DNAH10 (UniProt Q8IVF4), the log2 fold change was 0.026.

For CKAP2 (UniProt Q8WWK9), the log2 fold change is 0.006.

With CIC (UniProt I3L2J0), the log2 fold change was -0.047.

With COTL1 (UniProt Q14019), the log2 fold change is 0.

Take CHORDC1 (UniProt Q9UHD1): the log2 fold change is 0.002.

Turning to CXorf38 (UniProt Q8TB03), the log2 fold change was 0.013.

As for DHFR (UniProt P00374), the log2 fold change was 0.025.

As for CORO1A (UniProt P31146), the log2 fold change was 0.005.

Regarding CHUK (UniProt O15111), the log2 fold change is 0.022.

As for DIAPH3 (UniProt Q9NSV4), the log2 fold change is 0.045.

Regarding CIP2A (UniProt Q8TCG1), the log2 fold change is 0.019.

In the case of CIAO2A (UniProt Q9H5X1), the log2 fold change was -0.025.

Compound in a further assay: C1=CC=C2C(=C1)C3=NNC4=CC=CC(=C43)C2=O
The assay is described as above. In a few lines: as §1
For DLGAP5 (UniProt Q15398), the log2 fold change was -0.021.

In the case of DCTN1 (UniProt Q14203), the log2 fold change was -0.023.

Consider DOCK10 (UniProt Q96BY6), for which the log2 fold change is -0.034.

In the case of DFFB (UniProt O76075), the log2 fold change is 0.

With CWC22 (UniProt Q9HCG8), the log2 fold change was -0.092.

Turning to CHMP4A isoform 2 (UniProt Q9BY43), the log2 fold change is 0.033.

For DDX54 isoform 2 (UniProt Q8TDD1), the log2 fold change was -0.054.

On to DLG3 isoform 2 (UniProt Q92796), for which the log2 fold change is -0.013.

As to COG3 (UniProt Q96JB2), the log2 fold change is -0.056.

For the target CMPK2 (UniProt Q5EBM0), the log2 fold change is -0.038.

On to CNOT6L (UniProt Q96LI5), for which the log2 fold change was -0.042.

For CSK (UniProt P41240), the log2 fold change is 0.106.

As for CYP24A1 (UniProt Q07973), the log2 fold change was -0.135.

With DAZAP1 (UniProt Q96EP5), the log2 fold change was -0.047.

CNIH4 (UniProt Q9P003): the log2 fold change was -0.162.

In the case of DNM2 (UniProt P50570), the log2 fold change is -0.049.

Regarding CMIP (UniProt Q8IY22), the log2 fold change was -0.067.

Take COQ9 (UniProt O75208): the log2 fold change is -0.029.

Consider CNOT2 (UniProt Q9NZN8), for which the log2 fold change is 0.014.

As to DOCK8 (UniProt Q8NF50), the log2 fold change was -0.023.

Take CSNK2B (UniProt P67870): the log2 fold change was 0.198.

CPT1A (UniProt P50416): the log2 fold change was 0.011.

Turning to DNAH10 (UniProt Q8IVF4), the log2 fold change was -0.043.

Turning to CKAP2 (UniProt Q8WWK9), the log2 fold change was -0.611 (active).

On to CIC (UniProt I3L2J0), for which the log2 fold change is -0.062.

As to COTL1 (UniProt Q14019), the log2 fold change is 0.004.

Turning to CHORDC1 (UniProt Q9UHD1), the log2 fold change was 0.005.

In the case of CXorf38 (UniProt Q8TB03), the log2 fold change was 0.012.

In the case of DHFR (UniProt P00374), the log2 fold change is -0.01.

As for CORO1A (UniProt P31146), the log2 fold change was 0.009.

In the case of CHUK (UniProt O15111), the log2 fold change is 0.015.

For the target DIAPH3 (UniProt Q9NSV4), the log2 fold change was -0.066.

Regarding CIP2A (UniProt Q8TCG1), the log2 fold change was -0.11.

For the target CIAO2A (UniProt Q9H5X1), the log2 fold change is -0.007.

Compound in the next assay: C1CCN(C1)C(=O)NC2=CC=CC(=C2)NC3=NC=C(C(=N3)NCCC4=CN=CN4)Br
Described as above. In a few lines: as §1
Turning to DLGAP5 (UniProt Q15398), the log2 fold change is -0.013.

With DCTN1 (UniProt Q14203), the log2 fold change is 0.

With DOCK10 (UniProt Q96BY6), the log2 fold change is -0.064.

In the case of DFFB (UniProt O76075), the log2 fold change is 0.013.

Turning to CWC22 (UniProt Q9HCG8), the log2 fold change is -0.014.

Regarding CHMP4A isoform 2 (UniProt Q9BY43), the log2 fold change is 0.014.

For the target DDX54 isoform 2 (UniProt Q8TDD1), the log2 fold change is 0.069.

As for DLG3 isoform 2 (UniProt Q92796), the log2 fold change was 0.019.

Turning to COG3 (UniProt Q96JB2), the log2 fold change was -0.02.

With CMPK2 (UniProt Q5EBM0), the log2 fold change was -0.03.

In the case of CNOT6L (UniProt Q96LI5), the log2 fold change is -0.018.

As to CSK (UniProt P41240), the log2 fold change is 0.107.

As for CYP24A1 (UniProt Q07973), the log2 fold change is -0.05.

Consider DAZAP1 (UniProt Q96EP5), for which the log2 fold change is 0.02.

Take CNIH4 (UniProt Q9P003): the log2 fold change was 0.01.

For DNM2 (UniProt P50570), the log2 fold change is -0.022.

CMIP (UniProt Q8IY22): the log2 fold change is -0.001.

Turning to COQ9 (UniProt O75208), the log2 fold change is -0.02.

Turning to CNOT2 (UniProt Q9NZN8), the log2 fold change is 0.004.

As for DOCK8 (UniProt Q8NF50), the log2 fold change was 0.04.

Consider CSNK2B (UniProt P67870), for which the log2 fold change is 0.145.

For the target CPT1A (UniProt P50416), the log2 fold change is -0.036.

Regarding DNAH10 (UniProt Q8IVF4), the log2 fold change was 0.012.

Consider CKAP2 (UniProt Q8WWK9), for which the log2 fold change is -0.007.

CIC (UniProt I3L2J0): the log2 fold change is 0.005.

For COTL1 (UniProt Q14019), the log2 fold change is 0.022.

Consider CHORDC1 (UniProt Q9UHD1), for which the log2 fold change was -0.007.

With CXorf38 (UniProt Q8TB03), the log2 fold change is -0.058.

Turning to DHFR (UniProt P00374), the log2 fold change was 0.034.

On to CORO1A (UniProt P31146), for which the log2 fold change is 0.155.

With CHUK (UniProt O15111), the log2 fold change was -0.002.

For the target DIAPH3 (UniProt Q9NSV4), the log2 fold change was -0.04.

Turning to CIP2A (UniProt Q8TCG1), the log2 fold change is -0.002.

On to CIAO2A (UniProt Q9H5X1), for which the log2 fold change is 0.04.

Source of the values: the supplement of paper PMC10849652.
